HCMV antiviral: human cytomegalovirus inhibition; activity change, negative = inhibition, % at 57.5 µM; HFF cells, HCMV-luciferase reporter, 72 h; stronger effect = lower value; actives 4.5% (n = 410,000); AID 1259415; in the data active = activity change below about -60%; inconclusive = no clear call, values can overlap the other calls; inactive = above about -39%
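HFF cells seeded 16 h at 37C, treated with compounds, infected with luciferase-reporter HCMV at MOI 1 PFU/cell; luciferase read at 72 h post infection, normalized to buffer-only and Salinomycin controls.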
HCV inh: HCV inhibition | actives 3.4% (n = 340,000) | Huh7.5.1 HCVcc-Cre infection, luciferase reporter, 44 h | AID 651820 | Potency, µM (highest dose often 41.8 µM), for the others: top-dose activity change, negative = inhibition, actives largely listed as inhibitors; active = well fitted inhibition curve with a large enough effect; inconclusive = small, poorly fitted or top-dose-only effect, or another doubt; inactive = no such curve, though single readings can be large or run the other way; also: potency is read from the fitted curve at half-maximal effect
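Compounds are dispensed onto cells plated 4 h earlier at 1,000 per well, with HCVcc-Cre virus (about 0.5 moi) added next. Following 44 h of culture, luminescent signal is measured for 15 sec after 15 min with substrate at room temperature.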
FMDV inh: antivirals against foot and mouth disease virus; FMDV antiviral cell-based qHTS; Potency, µM (titrated, usually from 57.9 µM), for the others: at the top dose activity change, negative = inhibition, most hits filed as inhibitors; actives 1.2% (n = 410,000); AID 1159524; calls by dose curve; tested in HEK293T cells; also: read-out not given here; potency is read from the fitted curve at half-maximal effect; nearly all actives have a fitted effect of over 45% in size
Vaccinia mCherry: vaccinia inhibition (mCherry reporter). Vaccinia virus mCherry reporter infection, fluorescence. Potency, µM (top dose mostly 36.5 µM), without a hit: at the highest dose activity change, negative = inhibition, actives largely listed as inhibitors. actives 0.63% (n = 310,000); calls by dose curve; tested in A549 cells; also: potency is read from the fitted curve at half-maximal effect; nearly all actives have a fitted effect of over 35% in size
Vaccinia Venus: inhibitors of vaccinia virus (Venus reporter) | Vaccinia virus Venus reporter expression, fluorescence | Potency, µM (doses to about 36.5 µM), for the others: at the highest dose activity change, negative = inhibition, usual class: inhibitors | actives 0.46% (n = 330,000); calls by dose curve; tested in A549 cells; also: potency is read from the fitted curve at half-maximal effect; nearly all actives have a fitted effect of over 30% in size
Active calls of the source: *; i = inactive; ? = inconclusive; nt = no result given; ! = not active in a repeat; [ ] = another dose, or the depositor's remark. The list is not random: actives were taken first. Their share in the collection is about 7.3%. % is scaled to controls: 0 for no effect and ±100 for the full control effect.

SMILES	HCMV antiviral	HCV inh	FMDV inh	Vaccinia mCherry	Vaccinia Venus
CCOC(=O)C1(CCOc2ccccc2)CCN(Cc2ccc(NC(C)=O)cc2)CC1	30.3	-23.8%	?	-10.5%	-9.4%
C#CC[N+](CC)(CC)CC#Cc1cccc(Cl)c1	-12.2	-20.2%	-0.4%	-29.4%	-23.9%
COc1ccc(NS(=O)(=O)c2c(F)cc(F)c(Cl)c2F)cc1S(=O)(=O)N1CCCCC1	-26.3	9.2%	15.9%	3.55µM*	5.62µM*
CCOc1ccc(-c2c(C)n(-c3ccc(OCC)cc3)c3[n+]2CCCCC3)cc1	-94.8*	2.51µM*	?	-19.7%	-18.1%
CC(=O)Nc1cccc(C(=O)/C=C/c2cccs2)c1	-32.3	-5.7%	?	?	-17.0%
COc1ccc(CNC(=O)C2CCCN(S(=O)(=O)N(C)c3ccc(F)cc3)C2)cc1OC (centres undefined)	?	nt	12.6µM*	-27.3%	?
CC(=O)c1ccc(S(=O)(=O)Nc2c(C)nn(C)c2C)cc1	-34.1	?	-28.8%	-10.7%	-2.4%
Cc1nc2ccc(Br)cn2c1NC(C)(C)C	-35.1	-20.3%	-3.7%	nt	nt
CCn1c(C)cc2c(c1=O)C(c1ccccc1)C(C(=O)OC)=C(N)O2 (centres undefined)	23.5	-18.3%	0.1%	nt	nt
CCOc1ccc(C(=O)Nc2nc(C)c(C(=O)OC)s2)cc1	21.3	17.8µM*	21.4%	i	-13.0%
Cc1onc(-c2ccc(Cl)cc2Cl)c1-c1csc(N/N=C/c2ccccc2Cl)n1	27.9	-16.8%	-25.9%	-26.0%	-29.9%
CCCCNC1C(CC)C(CCC)C(C#N)(C#N)C1(C#N)C#N (centres undefined)	nt	12.6µM*	31.6µM*	nt	-26.4%
O=C(Nc1ccccc1F)c1ccc2c(c1)CCN2S(=O)(=O)c1ccccc1	-7.9	?	37.1%	-7.4%	-19.9%
Cc1cc(N2CCN(C(=O)c3ccoc3)CC2)n2nc(-c3ccccc3)cc2n1	-7.6	nt	?	?	-12.5%
O=S1(=O)CCS(=O)(=O)C1c1ccccc1	-16.3	24.2%	-25.8%	11.2µM*	?
CC(C)[C@H](NC(=O)c1ccccc1)C(=O)OCC(=O)Nc1sccc1C(N)=O	1.0	?	?	-6.4%	-1.9%
CCC(C)n1ncn(-c2ccc(N3CCN(c4ccc(OCC5COC(Cn6cncn6)(c6ccc(Cl)cc6Cl)O5)cc4)CC3)cc2)c1=O (centres undefined)	-65.6*	?	?	-9.2%	?
COCCCn1c(C(=O)N2CCOCC2)cc2c(=O)n3cccc(C)c3nc21	6.0	18.6%	-15.4%	-11.4%	-8.9%
O=C(O)c1ccc2c(=O)n3cc(C(=O)c4ccccc4O)cc(Cl)c3nc2c1	-79.8*	9.2%	0.0%	nt	nt
O=S(=O)(CCC1CCCCN1)c1ccccc1 (centres undefined)	7.4	3.7%	-19.2%	-13.9%	-15.3%
Fc1ccc2cc(C3=CCCCC3)ncc2c1	-94.7*	nt	nt	nt	nt
Cc1nn(Cc2ccccc2)c2sc(C(=O)NCc3cccnc3)cc12	10.0	7.94µM*	?	?	-23.3%
CS(=O)(=O)c1ccc(-c2cccc(NC(=O)c3ccc4c(c3)OCO4)c2)nn1	9.9	nt	-9.4%	-5.8%	?
Cc1ccc(-c2c[n+]3c(n2-c2ccccc2)CCC3)cc1	-95.8*	?	?	-16.3%	-24.8%
CCOC(=O)C1=CN(Cc2ccco2)S(=O)(=O)N(CC)C1c1ccc(C(F)(F)F)cc1 (centres undefined)	-7.1	?	-21.8%	-7.9%	-3.1%
SMILES	HCMV antiviral	HCV inh	FMDV inh	Vaccinia mCherry	Vaccinia Venus
Cc1ccc(C(=O)Nc2ccon2)cc1S(=O)(=O)N1CCOCC1	28.0	5.3%	-17.3%	nt	nt
O=C(c1ccccc1)N1CCN(CCc2ccccn2)CC1	-17.0	30.5%	-4.2%	?	-2.7%
Cc1cc(/C=N/NC(N)=S)c(C)n1-c1cccc(Cl)c1	-64.7*	-21.9%	-10.5%	-21.9%	-15.0%
Clc1ccc(-c2cn(-c3ccc(Cl)cc3)c3[n+]2CCCCC3)cc1	?	1.4%	?	-5.5%	-10.3%
COc1ccc(CCNc2cc(N3CCN(C(=O)c4ccccc4F)CC3)ccc2[N+](=O)[O-])cc1OC	-97.1*	?	3.55µM*	?	?
Cc1ccccc1N1C(=O)NC(=O)/C(=C\c2cc(Br)c(N3CCOCC3)o2)C1=O	52.3	-6.4%	15.8µM*	-4.6%	1.9%
CCOC(=O)c1c(C)nc2c(c(SC)nn2-c2ccccc2)c1N	-30.0	10µM*	-7.9%	nt	-8.6%
COC(=O)[C@@H]1[C@@H](CO)[C@@H]2Cn3c(ccc(Br)c3=O)[C@@H]2N1C(=O)Cc1cccnc1	-5.1	nt	nt	nt	nt
O=S(=O)(NCc1nnc2ccccn12)c1ccc(Cl)cc1	0.3	0.3%	-9.9%	-13.1%	-8.9%
CCCCCN(C(=O)CCC(=O)OCC(=O)c1cccc(OC)c1)c1c(N)n(CCCC)c(=O)[nH]c1=O	20.4	5.1%	-17.8%	i	-13.6%
CCC(C)(C)NC(=O)c1ccc2c(c1)N(CC(=O)NC1CCCC1)C(=O)C(C)(C)O2	?	8.0%	9.2%	i	0.0%
C/C(=N\Nc1nc(C)cc(-c2ccccc2)n1)c1ccc(O)cc1	-89.2*	11.2µM*	10.3%	nt	nt
Cc1nc(N2CCN(C(=O)c3ccco3)CC2)c2c3c(sc2n1)CCC3	-65.1*	?	?	nt	?
CCC(=O)N1CCc2cc(-c3csc(NC(=O)c4ccco4)n3)ccc21	42.7	?	-18.8%	i	5.5%
CCOC(=O)C1(CCc2ccccc2)CCN(Cc2ccc3c(c2)OCCO3)CC1	-77.0*	?	?	-12.6%	-4.6%
COc1ccc2c(c1)[C@H]1[C@H](CO2)[C@H](c2ccccc2)[C@]2(C)C(=O)Nc3cc(F)ccc3C(=O)N12	-13.2	-9.1%[8.37 µM]	-26.4%	?	-27.9%
c1ccc(CNc2nc(-c3ccccc3)nc3ccccc23)cc1	?	?	-5.7%	-12.6%	-22.7%
CC(C)C[C@@H]1COc2cc(N3CCC[C@H]3CO)ccc2S(=O)(=O)N1	16.9	nt	6.0%	4.9%	5.8%
C=C(c1ccccc1O)n1ccnc1	-33.8	15.2%	-14.8%	-8.4%	-4.6%
O=S(=O)(c1cccc(C(F)(F)F)c1)N1CCN(c2nc(-c3ccccc3)nc3ccccc23)CC1	nt	nt	nt	-9.2%	-13.9%
COc1ccc2oc(=O)c(-c3csc(Nc4ccc(O)cc4)n3)cc2c1	?	11.2µM*	?	?	?
COc1ccc(-c2nc(-c3ccccn3)ncc2S(C)(=O)=O)cc1	-61.1*	-8.6%	-5.2%	-2.2%	-3.9%
Nc1ccc(Nc2nc(-c3ccncc3)cs2)cc1	-98.6*	7.94µM*	15.5%	-21.2%	-11.9%
